PubChem BioAssay AID488966 (Southern Research Specialized Biocontainment Screening …, 2010)
Values joined by “and” are separate entries in the source; they are usually repeats but may differ in a detail not shown here. Equal values may be shown once. The whole screen tested about 340,000 compounds, of which about 55 (0.02%) were called active. Only a sample is shown. Measured potencies and affinities stand elsewhere. Values without a mark were called inactive.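 The calls were made as follows: active = phage lysis inhibition, versus mean bacterial control, above a set limit; inconclusive = no clear call, values can overlap the other calls; inactive = the rest.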

Test: inhibition of K1F phage lysis, E. coli UTI89, bacterial capsule biogenesis inhibitors, alamar blue (AID 488966);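 also: capsule biogenesis inhibitors block K1F phage lysis so surviving cells raise fluorescence; higher fluorescence means more inhibition of phage lysis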
Conditions: 2 h; inhibition: at 100 µM, active compounds read high unless noted; series mostly up to 300 µM; inhibition of phage lysis: at the top concentration

**Q.** With `CC(C)OCCCNC(=O)c1cc(-c2cccs2)nc2ccccc12` as the molecule, how does the inhibition read?
**A.** 0.22%

**Q.** For `CC1(C(=O)O)CCC(C(=O)Nc2ccccc2)C1(C)C` (stereo unspecified), which inhibition is on record?
**A.** 0.32%

**Q.** Which “inhibition of phage lysis” value does the source give for `COc1ccc(NC(=O)C2CCC(C)(C(=O)O)C2(C)C)cc1` (stereo unspecified) here?
**A.** 15.6%

**Q.** Which inhibition does the source give for `CC(=O)c1ccccc1OCCCOc1cccc2cccnc12` here?
**A.** 0.48%

**Q.** Which “inhibition of phage lysis” value does the source give for `O=C(Nc1ccc(Br)cc1)c1ccc2ncsc2c1` here?
**A.** 8.42%

**Q.** For `O=C(Nc1ccc(F)cc1)c1ccc2ncsc2c1`, which inhibition is on record?
**A.** 0.29%

**Q.** For `O=C(O)c1cc(-c2ccccc2)nn1CC1CC(c2cccnc2)=NO1` (stereo unspecified), which inhibition is on record?
**A.** 1.3%

**Q.** Which inhibition does the source give for `O=C(NCc1ccccc1)C1CCCN(S(=O)(=O)c2ccc(Br)cc2)C1` (stereo unspecified) here?
**A.** 1.64% [at 50 µM, active compounds read high]

**Q.** Which inhibition does the source give for `CC(C)(C)c1ccc(OCC(O)CN(CCO)CC(O)Cn2ccc3ccccc32)cc1` (stereo unspecified) here?
**A.** 0.2%

**Q.** Which inhibition does the source give for `CC1(c2ccccc2)NC(=O)N(NC(=O)CSc2n[nH]c(N)n2)C1=O` (stereo unspecified) here?
**A.** 0.72%

**Q.** For `COc1ccc(S(=O)(=O)N2CCN(c3ccccc3OC)CC2)cc1`, which inhibition is on record?
**A.** 0.03%

**Q.** With `Cc1ccc(C)c(NC(=O)COC(=O)CCc2ccc(S(=O)(=O)N3CCOCC3)cc2)c1` as the molecule, how does the inhibition read?
**A.** -0.17%

**Q.** For `CC(=O)Nc1cccc(-c2nnc(SCC(=O)N3CCCCC3)n2C)c1`, which inhibition is on record?
**A.** 0.94%

**Q.** For `Cc1ccc(NC(=O)CCC(=O)NNC(=O)COc2cccc3ccccc23)c(C)c1`, which inhibition is on record?
**A.** -0.27%

**Q.** For `CC(C)NC(=O)COc1cccc2ccccc12`, which inhibition is on record?
**A.** 1.21%

**Q.** Which inhibition does the source give for `Cc1cc(C)c(NC(=O)COc2nncc3ccccc23)c(C)c1` here?
**A.** -1.44%

**Q.** Which inhibition does the source give for `COc1ccccc1OCC(O)CN1CCN(CC(=O)Nc2c(C)cccc2C)CC1` (stereo unspecified) here?
**A.** 3.11% and 2.01%

**Q.** With `CC(CCc1ccccc1)NC(=O)CN1CCOc2ccccc21` (stereo unspecified) as the molecule, how does the inhibition read?
**A.** 0.85%

**Q.** For `CSc1ccc(CN(C)CC(=O)Nc2ccc(NC(C)=O)cc2)cc1`, which inhibition is on record?
**A.** -0.1%

**Q.** Which inhibition does the source give for `COc1ccc(-c2nc(NCCCN(C)C)c3ccccc3n2)cc1` here?
**A.** 5.55%

**Q.** For `CCN(CC)CCCNc1nc(-c2ccccc2)nc2ccccc12`, which inhibition is on record?
**A.** 0.145% [at 50 µM, active compounds read high]

**Q.** With `O=C(O)CCCC(=O)Nc1cccc(C(=O)Nc2ccccc2C(=O)O)c1` as the molecule, how does the inhibition read?
**A.** 1.41%

**Q.** For `O=C1c2ccccc2C(=O)c2c(Nc3ccc(CCO)cc3)ccc(O)c21`, which inhibition is on record?
**A.** -1.03% [at 50 µM, active compounds read high]

**Q.** Which “inhibition of phage lysis” value does the source give for `O=C1c2cccc(NCCCNCCO)c2C(=O)c2cccc(NCCCNCCO)c21` here?
**A.** 13.4%

**Q.** For `N=C(N)SCCc1cnc[nH]1`, which inhibition is on record?
**A.** 1.68%

**Q.** With `Cc1cccc(CSC(=N)N)c1` as the molecule, how does the inhibition read?
**A.** 7.29%
